Measurements published in PubChem BioAssay (NCI).
Compounds without any hit were thinned out: in the full panel of roughly 83,000, 20% have a hit.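 Plates (96-well) were seeded with cells, treated with compound at one concentration, and incubated for 48 hours before percent growth was determined.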 Unmarked numbers belong to inactive results. The source made the active and inactive calls. Rule for the calls: active = growth percent below 10; inactive = the rest.

Test system: MDA-MB-468 breast
Assay: NCI-60 one-dose screen, 48 h (100 = growth as untreated, 0 = no growth, -100 = all killed)
Conditions: 10 µM unless noted

## CC1(C)N=C(N)N=C(N)N1c1ccc(CCc2ccccc2)c(Cl)c1
  growth: -28.3% (active)

## O=C(COc1ccc(/C=C2\C(=O)Nc3ccc(Cl)cc32)cc1)Nc1ccc(Cl)cc1
  growth: 87.6%

## COc1ccc(/C=C2\CN(Cc3cn(CCCNc4ccnc5cc(Cl)ccc45)nn3)C/C(=C\c3ccc(OC)c(OC)c3)C2=O)cc1OC
  growth: -11.1% (active)

## O=C(NN1C(=O)CSC1c1ccc(Cl)cc1)c1cccnc1 (stereo not given)
  growth: 115%

## Cc1ccc(Nn2c(SCC(=O)Nc3nc(-c4ccccc4)cs3)nc(C)c2C)cc1
  growth: 17.7%

## c1csc(-c2cc(-c3cc(-c4cccs4)[nH]n3)n[nH]2)c1
  growth: 77.3%

## C/C(Nc1ccc(Cl)c(Cl)c1)=C1\CCOC1=O
  growth: 70.5%

## NC(=O)c1ncn2c(=O)n(CCF)nnc12
  growth: 48.4%

## C1=C2CNCC3=Cc4ccc5ccccc5c4OC23Oc2c1ccc1ccccc21
  growth: 50.4%

## O=C(/C=C/c1cccs1)Nc1ncc(Cc2ccccc2F)s1
  growth: -13.8% (active)

## CC(=O)NC(O)C(Cl)Cl (stereo not given)
  growth: 106%

## COc1cc(/C=C/c2cc(/C=C/c3ccc(O)c(OC)c3)n(C(=O)c3ccc(Cl)cc3)n2)ccc1O
  growth: 1.45% (active)

## COc1cc(/C=C/C(=O)c2ccc(NC(=O)CSc3nnc(-c4cc(-c5ccccc5)nc5ccccc45)n3-c3ccccc3)cc2)cc(OC)c1OC
  growth: 81.5%

## O=c1c2cc(F)ccc2sc2c(Nc3ccncc3)nc3ccccc3c12
  growth: 27.8%

## NS(=O)(=O)N(c1cc(C(F)(F)F)cc(C(F)(F)F)c1)C1CCN(Cc2ccc(F)cc2)CC1
  growth: 52.9%
